Compound activity deposited in PubChem BioAssay by National Center for Advancing Translational Sciences (NCATS).
The list is not random: actives were taken first. Their share in the collection is about 2.9%.
MmCpn inh: M. maripaludis TRiC chaperonin inhibition | purified Mm-Cpn ATPase, ADP Transcreener TR-FRET | Potency, µM (series often up to 76.9 µM), usual class: inhibitors | 330,000 compounds, 0.031% hits | AID 504842; active = well fitted inhibition curve with a large enough effect; inconclusive = small, poorly fitted or top-dose-only effect; note: nearly all actives have a fitted effect of over 80% in size
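25 nM Mm-CPN + cpd, 10 min 37°C; + 10 uM ATP, 30 min 37°C; buffer 30 mM Tris pH 7.4, 100 mM KCl, 5 mM MgCl2, 1 mM DTT; Transcreener ADP HTRF detection 30 min RT.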
PTAP TSG101 blk: blocks PTAP/TSG101 interaction to inhibit HIV-1 budding. Potency, µM (top dose mostly 115 µM), hits mostly inhibitors. 340,000 tested, under 10 active. Q99816. Fluorescence polarization, FITC-PTAP peptide / Tsg101 binding; active = well fitted inhibition curve with a large enough effect in the main read-out, with a control signal flat, not every such curve was filed as active; inconclusive = small, poorly fitted or top-dose-only effect, or effect the other way, or a change in a side signal; inactive = no such curve, though single readings can be large or run the other way
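Fluorescence polarization binding of Tsg101 binding domain (10 uM final) to FITC-labeled PTAP peptide (50 nM final) in HEPES pH 7.5 buffer with NaCl, Tween 20, EDTA, TCEP. Compounds added before peptide; binding 20 min at RT.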
D3 antag: D3 dopamine receptor (human) antagonism. 360,000 compounds, 2.5% hits. P35462. D3R cells, DiscoveRx beta-arrestin luminescence, antagonist mode; hits give low values. max response, negative = inhibition, %; in the data active = max response below about -50%; inconclusive = no clear call, values can overlap the other calls
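Cells expressing the human receptor were seeded at 1500 cells/well, incubated overnight at 37 degrees C in 5% CO2, then exposed to library compounds with dopamine controls for 90 minutes at 37 degrees C before luminescent detection.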
Rango-impB inh: inhibitors of Rango-importin beta complex formation; Q14974; Rango CFP/YFP FRET sensor + importin beta, 45 min; Potency, µM (doses to about 92.2 µM); 340,000 compounds, 0.031% hits; AID 540263; note: nearly all actives have a fitted effect of over 15% in size
Target sequence (Q14974 whole entry, looked up): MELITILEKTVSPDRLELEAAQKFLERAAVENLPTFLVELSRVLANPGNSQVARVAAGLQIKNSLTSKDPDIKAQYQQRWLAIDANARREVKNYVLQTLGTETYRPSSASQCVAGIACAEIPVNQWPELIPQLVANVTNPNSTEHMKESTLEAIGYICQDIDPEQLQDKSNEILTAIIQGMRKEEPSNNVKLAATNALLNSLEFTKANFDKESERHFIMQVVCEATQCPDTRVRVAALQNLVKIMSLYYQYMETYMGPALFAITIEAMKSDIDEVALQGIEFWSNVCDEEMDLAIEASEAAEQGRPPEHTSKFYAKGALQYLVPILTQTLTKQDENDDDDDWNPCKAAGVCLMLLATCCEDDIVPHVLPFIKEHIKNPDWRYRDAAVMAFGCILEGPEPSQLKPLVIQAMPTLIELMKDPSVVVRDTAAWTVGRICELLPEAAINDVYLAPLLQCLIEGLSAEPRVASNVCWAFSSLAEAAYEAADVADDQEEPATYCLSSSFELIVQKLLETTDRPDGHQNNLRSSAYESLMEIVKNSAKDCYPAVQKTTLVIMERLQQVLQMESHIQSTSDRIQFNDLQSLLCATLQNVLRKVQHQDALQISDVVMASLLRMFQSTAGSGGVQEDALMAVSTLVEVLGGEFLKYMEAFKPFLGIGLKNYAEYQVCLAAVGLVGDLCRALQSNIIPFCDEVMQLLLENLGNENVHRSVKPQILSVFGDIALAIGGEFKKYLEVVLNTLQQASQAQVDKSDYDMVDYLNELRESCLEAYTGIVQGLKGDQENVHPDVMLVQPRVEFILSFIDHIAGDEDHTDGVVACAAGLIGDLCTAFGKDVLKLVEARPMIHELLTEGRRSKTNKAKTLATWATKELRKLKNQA
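FRET biosensor (snurportin 1 IBB flanked by EYFP and cerulean), 50 nM, with compound 5 min, then 0.125 microM importin beta in PBS, 1 mM DTT, 0.02% Tween-20, 0.1% BSA. CFP/YFP ratio read after 45 min at room temperature; pre-read flags interference.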
DRD3 agonist: D3 dopamine receptor (human) agonism | P35462 | D3R DiscoveRx beta-arrestin cells, luminescence, 90 min | max activation, % | 410,000 compounds, 0.58% hits; in the data active = max activation above about 30%
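Agonist-mode cell screen: cells plated at 1500/well and incubated overnight at 37 °C, then exposed to library compounds for 90 min at 37 °C. Detection reagent was added for 30–60 min at room temperature, and luminescence was read.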
Rango dissoc inh: prevents RanGTP from dissociating the Rango-importin beta complex; 340,000 compounds, 0.071% hits; Potency, µM (highest dose often 46.1 µM); Biochemical FRET Rango-importin beta, RanGTP-induced dissociation; AID 540253; note: nearly all actives have a fitted effect of over 45% in size
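Rango (0.1 uM)–importin beta (0.25 uM) complex; RanGTP-RCC1 trigger; 45 min RT; CFP/YFP FRET read.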
Hits are given with their value; n = inactive; u = inconclusive; x = no result shown. Unless noted, calls come from the whole dose curve.

SMILES	MmCpn inh	PTAP TSG101 blk	D3 antag	Rango-impB inh	DRD3 agonist	Rango dissoc inh
OCCNCCCOc1ccc(Cl)cc1Br	n	n	-64	n	n	n
C=C1C(=O)[C@]23C[C@H]1CCC2[C@@]1(C)C(C[C@@H]3O)[C@](C)(C(=O)OC)CC[C@@H]1O (stereo not given in full)	x	x	-67	x	n	x
O=C(CO)[C@@H](O)[C@H](O)[C@@H](O)C(=O)O	x	x	x	x	n	x
O=C(O)CCc1[nH]c2ccccc2c1Sc1ccccc1	n	n	-67.0	n	n	n
CC1=CC2=C(OC1N(C)C)c1cccc3cccc(c13)C2=O (stereo not given)	n	n	-52	n	n	n
CCOC(=O)Cc1csc(NC(=O)CSc2nnc(C3CC3)n2C)n1	n	n	-50.4	n	n	n
CCOC(=O)C1CCN(Cc2nc3ccc(Cl)cc3n2CCO)CC1	n	n	-66.1	n	n	n
O=C(/C=C/c1cccc([N+](=O)[O-])c1)c1cccs1	n	n	-58	n	n	n
CC(C)(C)NC(=O)C1CCC(C)(C(=O)O)C1(C)C (stereo not given)	n	n	n	n	32.7	n
CCN(CC)CCNC(=O)c1ccc(Cl)c(S(=O)(=O)Nc2ccc(Cl)cc2)c1	n	n	-56	u	n	n
COCCn1c(SCC(=O)c2ccc(Cl)cc2)nnc1C(C)C	n	n	-69.5	n	n	n
COc1ccccc1C(C)NCC(=O)NCC(=O)Nc1ccc(F)c(F)c1F (stereo not given)	n	n	n	n	n	n
CC(/C=C/C(=O)c1ccc(C)cc1)=C\c1ccccc1	n	n	-61	n	n	n
CCOc1ccc(CN2CCN(C(=O)c3ccccc3)CC2)cc1	n	n	-79.7	n	n	n
COCC(=O)N1c2nc(-c3ccco3)nn2C2(CCCCC2)[C@@H]2CCCC[C@@H]21	x	x	x	x	n	x
CCOC(=O)C1CCCN(Cc2ccc(OCc3ccccc3)c(OC)c2)C1 (stereo not given)	n	n	n	n	n	n
O=c1c2ccc([N+](=O)[O-])cc2ncn1CCOc1ccc(Cl)cc1	n	n	n	n	n	n
COC(=O)N/N=C/c1ccccc1	n	n	n	n	42	n
COC(=O)c1ccccc1NC(=O)Cn1c(=O)cc(C)c2c(C)nn(C)c21	x	x	x	x	n	x
CC(C)(C)C(=O)NC(NC(=S)Nc1sc2c(c1C#N)CCCC2)C(Cl)(Cl)Cl (stereo not given)	n	n	-55	n	n	n
CC(C)(C)n1nnnc1C(c1cccs1)N(Cc1cccnc1)Cc1ccccc1Cl (stereo not given)	n	n	-58	n	n	n
COc1ccc(CC(=O)NC(C)c2nnc(SCC(=O)c3ccc(Br)cc3)n2C)cc1 (stereo not given)	n	x	-56	n	n	n
NS(=O)(=O)c1ccc(NC2=CC(=O)C(=O)c3ccccc32)cc1	n	n	-53.0	n	n	n
CCOc1cc2[nH]c(=S)n(CCCN3CCOCC3)c(=O)c2cc1OCC	n	n	-71.4	n	n	n
c1ccc(CNc2nc(N3CCN(Cc4ccccc4)CC3)nc3ccccc23)cc1	n	n	-93	n	n	n
SMILES	MmCpn inh	PTAP TSG101 blk	D3 antag	Rango-impB inh	DRD3 agonist	Rango dissoc inh
COc1ccc(NC(=O)CCn2c(=O)c3cccn3c3ccccc32)cc1	n	n	n	n	n	n
CSc1ncnc2c1ncn2CCCNCCCc1ccccc1	x	x	n	x	n	x
COc1ccccc1N1CCN(C(c2ccc(F)cc2)c2nnnn2C(C)C)CC1 (stereo not given)	n	n	n	n	n	n
Oc1ccccc1C1=NOC(O)(C(F)F)C1 (stereo not given)	n	n	-66.2	n	n	n
COc1ccc(Cn2c(C(=O)O)c(CNCC(C)c3ccccc3)c3ccc(OC)cc32)cc1 (stereo not given)	x	x	x	x	n	x
Cc1ccc2nc(-c3ccncc3)c(Nc3ccc(C(C)C)cc3)n2c1	x	x	x	x	n	x
COc1cc2oc3cc(C#Cc4ccc(N)cc4)ccc3c(=O)c2cc1OC	x	n	n	u	57	u
CCN(C(=O)COC(=O)c1ccc(O)cc1)c1cccc2ccccc12	n	n	n	n	n	n
COc1ccc(-c2nc3ccc(C4=NNC(=O)CC4C)cc3[nH]2)cc1 (stereo not given)	x	x	x	x	n	x
COc1ccc(C(c2nnnn2Cc2ccccc2)N2CCN(c3ccccc3)CC2)cc1 (stereo not given)	n	n	n	n	n	n
O=C(Cn1c(=O)nc(-c2ccccc2)c2ccccc21)Nc1cccc(C(F)(F)F)c1	x	x	x	x	n	x
COc1ccc(OC)c(C2C=C(C34CC5CC(CC(C5)C3)C4)NC(=S)N2)c1 (stereo not given)	n	n	u	n	n	n
COc1ccc(NC(=O)C2=C(C)Nc3nc(SCc4ccccc4C)nn3C2c2cc(OC)c(O)c(OC)c2)cc1 (stereo not given)	x	x	x	x	n	x
CC(=O)c1cccc(NC(=O)c2c(N3CCCC3=O)c3cc(F)ccc3n2C)c1	x	x	x	x	n	x
O=c1c2ccc([N+](=O)[O-])cc2ncn1CCOc1cccc(Br)c1	n	n	n	n	32	n
CC(O)[C@@H]1NC(=O)[C@H](CCCCN)NC(=O)[C@@H](Cc2c[nH]c3ccccc23)NC(=O)[C@H](Cc2ccccc2)NC(=O)[C@@H](NC(=O)[C@H](N)Cc2ccccc2)CSSC[C@@H](C(=O)N[C@H](CO)[C@@H](C)O)NC1=O (stereo not given in full)	x	x	x	x	n	x
COc1cccc(CNC(=O)CCC2CCCN(Cc3cc4ccccc4o3)C2)c1 (stereo not given)	n	n	-70.9	n	n	n
COC(=O)C1=C(C(=O)c2ccccc2)C(c2cccs2)n2nnnc2N1 (stereo not given)	n	n	-60	u	n	u
CCOc1ccccc1N1CCN(Cc2ccc(Br)s2)CC1	n	n	-95	n	n	n
OCCNCC(O)Cn1c2ccccc2c2ccccc21 (stereo not given)	n	n	n	n	n	n
CCC1Nc2ncnc(N3CCc4ccccc4C3)c2N(Cc2ccc(Cl)cc2)C1=O (stereo not given)	n	n	n	n	n	n
CCCCC(=O)NC(c1ccc(Cl)cc1Cl)c1ccc2cccnc2c1O (stereo not given)	n	n	n	n	33	n
CSc1cnn(CCC#N)c(=O)n1	x	x	n	x	n	x
